SARS PLpro yeast = qHTS of Yeast-based Assay for SARS-CoV PLP; 330,000 compounds, 0.19% hits; Potency, µM (top dose mostly 32.9 µM), usual class: activators; AID 485353, 2010; S. cerevisiae expressing SARS-CoV PLpro, growth rescue; calls by dose curve; also: nearly all actives have a fitted effect of over 55% in size
Shiga inhibitor = A qHTS for Small Molecule Inhibitors of Shiga Toxin | Vero cells, Shiga toxin protein synthesis inhibition reporter | inhibition, % at 38.7 µM | 290,000 compounds, 9.2% hits; in the data active = inhibition mostly above about 28%, no sharp cut-off; inactive = mostly below about 43%
Pf growth 48h = Primary qHTS for delayed death inhibitors of the malarial parasite plastid, 48 hour incubation. P. falciparum luciferase growth in erythrocytes, 48 h. Potency, µM (top dose mostly 28.7 µM), usual class: inhibitors. 310,000 compounds, 5.9% hits. AID 504832, 2011
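Erythrocytes infected with P. falciparum carrying an integrated firefly luciferase reporter (2% hematocrit, 0.1% parasitemia final) were exposed to compounds in RPMI 1640 with 0.5% Albumax at 37 C, 5% CO2. Growth inhibition was scored as reduced luminescence.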
Pf growth 96h = Primary qHTS for delayed death inhibitors of the malarial parasite plastid, 96 hour incubation. P. falciparum luciferase reporter growth, 96 h. Potency, µM (titrated, usually from 28.7 µM), hits mostly inhibitors. 320,000 compounds, 6.9% hits. AID 504834, 2011
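Parasite growth measured via integrated firefly luciferase reporter in P. falciparum. Infected erythrocytes at 2% hematocrit, 0.05% parasitemia final were treated 96 hours at 37 C under 5% CO2, and luminescence was read.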
Cycloheximide cs = Cycloheximide Counterscreen for Small Molecule Inhibitors of Shiga Toxin; cell reporter, cycloheximide protein synthesis inhibition counterscreen; max response, %; 300,000 compounds, 12% hits; AID 2314, 2010; in the data active = max response mostly above about 13%, no sharp cut-off; inactive = mostly below about 14%; also: read at 38.3 µM for the half of the compounds with a filed dose
AMA1-RON2 inh = qHTS for Inhibitors of AMA1-RON; Towards Development of Antimalarial Drug Lead: Primary Screen. Plasmodium falciparum AMA1 (3D7) - RON2 peptide interaction. AlphaScreen AMA1-biotinylated RON2 peptide binding. Potency, µM (titrated, usually from 58.2 µM), usual class: inhibitors. 360,000 compounds, 0.2% hits. AID 720542, 2013; also: nearly all actives have a fitted effect of over 45% in size
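AMA1 (3D7) with his tag at 25 nM final met compounds first, then biotinylated RON2 peptide at 25 nM; detection used donor plus acceptor beads, 10 µg/mL apiece, read by AlphaScreen after 30 min at room temperature.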
Of the large screens only hits and unclear results are named; the others gave an inactive call. Only some compounds are listed: those with a hit (about 19% of all), similar ones and a draw of the others. Unless noted, calls follow the shape of the dose curve; as a rule, active = well fitted curve in the direction sought with a large enough effect; inconclusive = small, poorly fitted or top-dose-only effect, or another doubt; inactive = no such curve, though single readings can be large; an effect the other way counts as inactive or inconclusive.

COc1ccc(CCN2C(=O)CC(N3CCN(S(=O)(=O)c4ccccc4)CC3)C2=O)cc1OC (stereo not drawn)	none
CC(Sc1nnc2ccccn12)C(=O)Nc1ccc2c(c1)OCO2 (stereo not drawn)	none
COc1ccccc1/C=C/c1nc(S(=O)(=O)c2ccccc2)c(N(C)C)o1	Pf growth 48h inconclusive, Pf growth 96h inconclusive
COc1cccc(C(=O)Nc2cc(C(=O)NCc3ccc(C)cc3)ccc2N2CCC3(CC2)CC(c2cccc(Br)c2)=NO3)c1	Pf growth 48h 10µM (no result: Shiga inhibitor, Cycloheximide cs)
O=C(c1cccc(Br)c1)N1CCN(C(=O)c2cccc(Br)c2)CC1	Pf growth 48h inconclusive, Pf growth 96h inconclusive
Cc1ccc(S(=O)(=O)N2[C@@H](c3cccc(Cl)c3)C(C(=O)O)=CC[C@H]2c2cccc(Cl)c2)cc1	Pf growth 48h inconclusive (no result: Shiga inhibitor, Cycloheximide cs)
CN(CC(=O)Nc1ccc(OC(F)(F)F)cc1)C(=O)/C=C/c1cc2c(cc1[N+](=O)[O-])OCO2	none (no result: Shiga inhibitor, Cycloheximide cs)
Cc1ccnc(NS(=O)(=O)c2cccs2)c1	none (no result: Pf growth 96h)
Cc1cccc(OCCn2c(NC(=O)c3ccco3)nc3ccccc32)c1	Shiga inhibitor 89, Pf growth 48h inconclusive, Cycloheximide cs 26
Nc1ccc(-c2ccc(N)c([N+](=O)[O-])c2)cc1[N+](=O)[O-]	none
CC(C)C(=O)N1CCC(CN=Cc2c(O)n(C3CCCCC3)c(=O)n(C3CCCCC3)c2=O)CC1	Pf growth 48h 1.5µM
CCOc1ccc(C(C(=O)NCC2CCCO2)N(Cc2cccs2)C(=O)c2snc(C(N)=O)c2N)cc1 (stereo not drawn)	Pf growth 48h 13.1µM, Pf growth 96h inconclusive
O=C(NNS(=O)(=O)c1ccccc1)C(O)(c1ccccc1)c1ccccc1	none
CCNC(=S)Nc1cc2oc3ccccc3c2cc1OC	none
COCCN(C(=O)CSc1nc(-c2ccccc2)cn1N)c1c(N)n(Cc2ccccc2)c(=O)[nH]c1=O	Pf growth 48h inconclusive (no result: SARS PLpro yeast, Shiga inhibitor, Cycloheximide cs)
N#Cc1ccccc1COC(=O)c1cccnc1N	Pf growth 96h inconclusive
CCOC(=O)c1nnn(-c2nonc2N)c1-c1ccc(OCC)cc1	Pf growth 48h 13µM, Pf growth 96h inconclusive
C=CCn1c(NC(=O)c2ccco2)nc2ccccc21	Pf growth 48h 12µM
CN(CC(=O)O/N=C(\N)c1ccccn1)S(=O)(=O)c1ccccc1	Shiga inhibitor 44.0
O=C(Nc1nc2ccccc2[nH]1)c1cccc(Cl)c1	Shiga inhibitor 91.1, Cycloheximide cs 44.1
O=C(COC(=O)c1ccc2c(c1)OCCO2)Nc1ccc(F)cc1F	none (no result: Shiga inhibitor, Pf growth 48h, Pf growth 96h, Cycloheximide cs)
CN(C(=O)Cn1cccc1C1=NC(c2ccccc2)CO1)c1ccccc1 (stereo not drawn)	none
COc1cc(NCCCCCCCN)c2ncccc2c1	Pf growth 48h 2.6µM, Pf growth 96h 3.7µM
O=C(OCCCc1cc2ccccc2c(=O)o1)c1ccc2c(c1)OCO2	none (no result: Shiga inhibitor, Cycloheximide cs)
Cc1cc(N/C=C(\C#N)S(=O)(=O)c2ccccc2Cl)nc(C)n1	none
COc1ccc(C(=O)Nc2ccc(NC(=O)c3ccccc3OC)nc2)cc1	none
OCCCn1c(-c2ccccc2)n[nH]c1=S	Shiga inhibitor 36.8, Cycloheximide cs 20.8
CC(=O)Nc1nonc1-c1nc2ccccc2n1Cc1ccccc1	Pf growth 48h 12µM (no result: Pf growth 96h)
O=C(CSc1nnc(-c2cccnc2)n1Cc1ccco1)NCc1ccc2c(c1)OCO2	Pf growth 96h inconclusive
Cc1nc2ccc(NC(=O)c3ccc(C)c(S(=O)(=O)N4CCOCC4)c3)cc2s1	Pf growth 48h inconclusive, Pf growth 96h inconclusive (no result: Shiga inhibitor, Cycloheximide cs)
O=C(Nc1ccc(Br)cc1F)c1ccc2c(c1)OCCO2	Cycloheximide cs 21
S=C(Nc1ccccc1)Nc1ccc(OCc2ccc(Cl)cc2Cl)cc1	Pf growth 48h 5.9µM, Pf growth 96h inconclusive
Cc1ccc([C@H]2C(C(=O)O)=CC[C@@H](c3ccc4c(c3)OCO4)N2S(=O)(=O)c2ccc(C)cc2)cc1	none (no result: Shiga inhibitor, Pf growth 48h, Pf growth 96h, Cycloheximide cs)
Cc1ccc(S(=O)(=O)N2CCN(C3CC(=O)N(CCc4ccccc4)C3=O)CC2)cc1C (stereo not drawn)	Pf growth 96h inconclusive
O=C(Nc1cccc(F)c1)Nc1ccc(Cl)cn1	Shiga inhibitor 38, Cycloheximide cs 24
COc1ccc([N+](=O)[O-])cc1NC(=O)CCSCCc1ccccn1	none
CCCCCCCCN1C(=O)[C@H](CC(=O)N2CCOCC2)C[C@@]2(C(=O)OCC)CCCC=C12	none (no result: SARS PLpro yeast, Shiga inhibitor, Pf growth 48h, Pf growth 96h, Cycloheximide cs)
CC(=O)c1c(C)[nH]c(C(=O)Nc2cccc(S(=O)(=O)N(C)C)c2)c1C	Cycloheximide cs 31
O=C(c1cc(S(=O)(=O)NCc2ccco2)ccc1Br)N1CCOCC1	Pf growth 96h inconclusive (no result: Shiga inhibitor, Cycloheximide cs)
O=C(N/N=C/c1c[nH]c2ccccc12)c1cccc(O)c1	Shiga inhibitor 70, Cycloheximide cs 26
Cc1cc2oc(=O)c(CC(=O)NCCCO)c(C)c2c2occ(C(C)(C)C)c12	none
CCCN1C(=O)c2ccccc2NC1c1ccc(OC)c(CSc2ccccn2)c1 (stereo not drawn)	Pf growth 48h inconclusive, Pf growth 96h 10µM
CCOc1ccccc1C(=O)NC(C)c1ccc(-n2ccnc2)cc1 (stereo not drawn)	Pf growth 48h inconclusive, Pf growth 96h 8.3µM
CC(=O)c1c(C)[nH]c(C(=O)Nc2ccc(S(=O)(=O)N(C)C)cc2)c1C	Pf growth 48h inconclusive, Pf growth 96h 13µM
CN(C)c1ccc(/C=C2\Oc3ccc(C#Cc4cccc(N)c4)cc3C2=O)cc1	none (no result: Shiga inhibitor, Pf growth 48h, Pf growth 96h, Cycloheximide cs)
O=C(CN1C(=O)NC2(CCOc3ccccc32)C1=O)c1ccc(Br)cc1 (stereo not drawn)	Pf growth 96h inconclusive
O=P(c1ccccc1)(c1ccccc1)c1nc(-c2ccccc2)oc1NCc1ccccc1	Pf growth 48h 5.9µM, Pf growth 96h 9.3µM
CCOC(=O)c1c(C)[nH]c(C)c1C(=O)COC(=O)[C@@H](NC(=O)c1ccccc1OCC)C(C)C	Pf growth 96h inconclusive (no result: Pf growth 48h)
Cc1ccc(S(=O)(=O)NNC(=O)c2ccncc2)cc1	Pf growth 96h inconclusive
NNC(=O)CP(=O)(c1ccccc1)c1ccccc1	none (no result: SARS PLpro yeast, Shiga inhibitor, Cycloheximide cs)
CCCc1cc(C(=O)NC(C)C2CCCO2)cs1 (stereo not drawn)	Shiga inhibitor 71.4, Cycloheximide cs 40.4
CCCCc1c(O)n(-c2ccccc2)[nH]c1=O	none (no result: SARS PLpro yeast, Pf growth 48h, Pf growth 96h, AMA1-RON2 inh)
O=C1N/C(=N\N=C\c2cccs2)SC1Cc1cccc(Cl)c1 (stereo not drawn)	Pf growth 48h 13µM
c1ccc(-c2nnc3nc(N4CCCCC4)nc(N4CCCCC4)n23)cc1	none (no result: SARS PLpro yeast, Shiga inhibitor, Pf growth 48h, Pf growth 96h, Cycloheximide cs)
COc1ccc(N2CCN(C(c3cccs3)C(C)NC(=O)C(=O)N3CCCCC3)CC2)cc1 (stereo not drawn)	Pf growth 48h inconclusive, Pf growth 96h 12µM
Cc1ccc(OCCn2c(NC(=O)c3ccco3)nc3ccccc32)cc1	Pf growth 48h 2.9µM, Pf growth 96h inconclusive
CCCn1c(-c2cccc([N+](=O)[O-])c2)nc2c1c(=O)[nH]c(=O)n2Cc1ccccc1	Pf growth 48h inconclusive, Pf growth 96h 5.22µM

Screening data (PubChem BioAssay)
